± gives the standard deviation of the averaged measurements. Whole data set: some 33,000 sequences, median “E-score (rank enrichment, -0.5 to 0.5)” near -0.0043, cut for the highest 2% near 0.24. This is one part of a sample in which the highest values are shown more often than they occur.
test system: 2Sp-muMax20 (muMax20 with two 2,6-bis(methyl)pyridine Cys staples); assay: PBM 8-mer E-score (E-score (rank enrichment, -0.5 to 0.5)); higher = stronger preferential binding
Method: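 Protein binding microarray (universal PBM chip covering all 10-mers in fixed probe flanks) with chemically synthesized human Max(13-93) bHLH-LZ analogs (not full-length Max) bearing noncanonical residues (hArg, Tha, Aib, Nle at 65) and aromatic Cys staples. Read-out per 8-mer (and its reverse complement): E-score (rank-based enrichment, -0.5 to 0.5) and Z-score of median probe intensity.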

In order of rising “PBM 8-mer E-score” value:
1. CCCCAGGG  -0.293 ± 0.032
2. GTTACCGA  -0.284 ± 0.013
3. AGCCGGTG  -0.254 ± 0.045
4. GCGGCAGA  -0.228 ± 0.049
5. AGGTTTAC  -0.222 ± 0.071
6. GCGATGCC  -0.221 ± 0.0047
7. GATCTTCC  -0.219 ± 0.038
8. AGGGCTCG  -0.212 ± 0.027
9. CAACCTCG  -0.194 ± 0.05
10. ACCGCACT  -0.193 ± 0.07
11. AGTGTCGG  -0.166 ± 0.11
12. ACGAACTC  -0.159 ± 0.021
13. CAACTTGC  -0.157 ± 0.011
14. CGGTGATC  -0.15 ± 0.0077
15. GAAAGGCC  -0.146 ± 0.053
16. CCAGACCC  -0.142 ± 0.016
17. GCGATGGA  -0.138 ± 0.0024
18. AGACTCAA  -0.111 ± 0.022
19. AACAGATA  -0.0996 ± 0.022
20. CCCGTACG  -0.0914 ± 0.052
21. ACTCTAGC  -0.0888 ± 0.0064
22. GTACGCAA  -0.0841 ± 0.033
23. AGGATCAA  -0.0715 ± 0.043
24. CCAGCAGA  -0.0671 ± 0.018
25. GGTTACTA  -0.067 ± 0.092
26. CAAGGCCG  -0.065 ± 0.016
27. GATTAATC  -0.0645 ± 0.077
28. CCATGTAC  -0.0575 ± 0.098
29. GCTGACCA  -0.0567 ± 0.026
30. AATCACAG  -0.0564 ± 0.011
31. AAACTGGC  -0.0533 ± 0.0029
32. GTCCTGCA  -0.0516 ± 0.027
33. AAGGCGTG  -0.0484 ± 0.012
34. GAACGTAC  -0.045 ± 0.0085
35. AATCACGA  -0.0412 ± 0.011
36. GTGCGCAA  -0.0392 ± 0.038
37. AGGTGGAG  -0.0381 ± 0.055
38. AATAATAC  -0.0356 ± 0.042
39. ACTTTATC  -0.0354 ± 0.037
40. GCTTTGCA  -0.0268 ± 0.02
41. GATGCCCC  -0.0212 ± 0.099
42. CAAGAGCC  -0.0162 ± 0.036
43. ATCTCTGA  -0.0124 ± 0.14
44. AAAGGCCC  -0.012 ± 0.043
45. AACGTCCA  -0.012 ± 0.044
46. ACGAGCCT  -0.00942 ± 0.0098
47. CCATCCCG  -0.00777 ± 0.0093
48. AGAGGGCT  -0.00447 ± 0.07
49. ATAGCCGA  -0.00055 ± 0.0078
50. CTATGTAA  0.00312 ± 0.013
51. AAACTGTA  0.00471 ± 0.023
52. CAATGTAC  0.00633 ± 0.095
53. AAAAAGGC  0.00635 ± 0.045
54. ACAAGTAG  0.00901 ± 0.018
55. ATTCCAGA  0.0163 ± 0.071
56. AGGAGGCG  0.0177 ± 0.059
57. ATGCGCAG  0.0186 ± 0.025
58. ACAAGGGG  0.0199 ± 0.047
59. GACAGATC  0.0282 ± 0.0066
60. ACGTTATC  0.034 ± 0.046
61. AACATGAG  0.0341 ± 0.0065
62. CCCTTCAC  0.0356 ± 0.018
63. ACTGTGCC  0.0364 ± 0.042
64. GGGGCAAA  0.0419 ± 0.059
65. CAAAAGGC  0.0445 ± 0.053
66. ATACGCAG  0.0458 ± 0.043
67. AAAAAACT  0.0474 ± 0.0053
68. AGCCTTGG  0.0479 ± 0.022
69. ACATGCAG  0.0533 ± 0.012
70. CAAAGGCC  0.0557 ± 0.1
71. TACGCGTA  0.0583 ± 0.054
72. CATAATAA  0.0619 ± 0.015
73. ACGGGGCG  0.0718 ± 0.047
74. CAAATGTG  0.0759 ± 0.025
75. ACCATGTA  0.0783 ± 0.049
76. CTCATGTA  0.0793 ± 0.033
77. GATAGGGC  0.081 ± 0.019
78. ATAGTATC  0.0888 ± 0.11
79. TCATGTAA  0.0907 ± 0.036
80. ATGACTTA  0.0917 ± 0.049
81. AGCCCAAC  0.0919 ± 0.041
82. CACATGTC  0.0937 ± 0.018
83. ACATGCAC  0.0958 ± 0.01
84. ATATGTAA  0.0958 ± 0.035
85. CCATGCGA  0.0984 ± 0.026
86. ACCATGTC  0.0986 ± 0.05
87. AAGCTGAA  0.104 ± 0.047
88. GATGTATA  0.107 ± 0.023
89. GCGCCTCC  0.111 ± 0.079
90. GAGCAGTA  0.113 ± 0.0065
91. GTAGTTGA  0.116 ± 0.0092
92. CATCACAC  0.118 ± 0.035
93. CATGTAAA  0.12 ± 0.055
94. ATAGTTGA  0.121 ± 0.077
95. CCATGTAA  0.122 ± 0.09
96. AACATGCT  0.126 ± 0.0074
97. CCCTAAAG  0.134 ± 0.057
98. ATCCAGTA  0.134 ± 0.028
99. ATTGCATC  0.134 ± 0.014
100. AAATGTAG  0.134 ± 0.1
101. AATAATAG  0.137 ± 0.084
102. CACATGAA  0.138 ± 0.035
103. GATCATGA  0.139 ± 0.016
104. AACATGTC  0.143 ± 0.038
105. AATCACAA  0.144 ± 0.036
106. ACATGTCC  0.151 ± 0.033
107. CATAATGG  0.153 ± 0.026
108. GATCACAC  0.153 ± 0.019
109. GCATGCGC  0.164 ± 0.06
110. ACATGTCG  0.164 ± 0.071
111. CATGTATA  0.165 ± 0.0069
112. GATGACGA  0.165 ± 0.017
113. CACATGCG  0.166 ± 0.097
114. ATTGAGGC  0.167 ± 0.021
115. AGATGTAT  0.167 ± 0.023
116. AGATGTAG  0.167 ± 0.023
117. AAACTTGA  0.17 ± 0.089
118. GATTAACA  0.174 ± 0.046
119. CGTTATGC  0.177 ± 0.027
120. ATGCGCAA  0.184 ± 0.017
121. ACTTGAAG  0.186 ± 0.027
122. AATGTAAT  0.189 ± 0.0034
123. ACTTTATA  0.192 ± 0.053
124. AATCACGC  0.193 ± 0.015
125. ATGCGCAC  0.195 ± 0.071
126. TCGATACA  0.197 ± 0.0083
127. CATTAATA  0.201 ± 0.014
128. ACGTTATA  0.204 ± 0.072
129. AAAGTTTA  0.206 ± 0.054
130. ACGTGCAA  0.212 ± 0.029
131. GCATGCAC  0.216 ± 0.023
132. GACATGTA  0.217 ± 0.066
133. TATTAACA  0.218 ± 0.011
134. TCATGCAA  0.219 ± 0.014
135. TACATGCA  0.222 ± 0.018
136. AGCATGTG  0.223 ± 0.016
137. AACATGTA  0.2242 ± 0.0011
138. AATCACAC  0.236 ± 0.041
139. GTATGTAA  0.236 ± 0.055
140. CATAATAG  0.237 ± 0.028
141. ACATGTAA  0.24 ± 0.04
142. ACATGTAG  0.241 ± 0.051
143. AACAGATC  0.243 ± 0.058
144. GCATGCAA  0.244 ± 0.014
145. CATAATAC  0.249 ± 0.028
146. ACATGTCT  0.251 ± 0.006
147. AACATGCG  0.253 ± 0.035
148. AATCACGT  0.254 ± 0.024
149. ACCATGTG  0.262 ± 0.03
150. TACATGTA  0.265 ± 0.051
151. AAACTTGC  0.267 ± 0.039
152. AATGTATA  0.269 ± 0.048
153. AATCACAT  0.27 ± 0.019
154. TATTAATA  0.274 ± 0.1
155. GATTAATA  0.274 ± 0.062
156. ACATGTAT  0.277 ± 0.0074
157. AAAGGCCG  0.281
158. ACTTTATG  0.281 ± 0.065
159. ACGTTATG  0.284 ± 0.0056
160. AAATGTAC  0.296 ± 0.052
161. AAAAGGCC  0.3 ± 0.0042
162. GCATGCGA  0.3 ± 0.012
163. AACATGTT  0.304 ± 0.043
164. GAAAAGGC  0.308 ± 0.013
165. ATACGCAA  0.308 ± 0.062
166. AATGTAAA  0.311 ± 0.014
167. CACATGTA  0.312 ± 0.02
168. ACATGCAT  0.333 ± 0.0087
169. ATGCGCAT  0.335 ± 0.061
170. TTGCGCAA  0.344 ± 0.0038
171. AACATGTG  0.36 ± 0.026
172. CACATGTG  0.4178 ± 0.00081
